Source: PubChem BioAssay AID1159580 (chemical genetic matrix, 2015)
“And” between values parts separate entries of the source, which are not always exact repeats. Equal values may be shown once. The campaign covered roughly 5,500 compounds. About 2,000 (36%) were called active. Inconclusive results (about 18%) are left out. This is one part of the list. Unmarked numbers belong to inactive results. Rule as the data show it: active = normalized growth mostly below about 0.91 (no sharp cut-off); inconclusive = no clear call, values can overlap the other calls; inactive = mostly above about 0.92.

Assay: chemical genetic growth profiling, strain panel (AID 1159580);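 also: tested at 20 µM; growth read once vehicle control cultures reached saturation at 30 °C; 1 = growth at the plate median or of vehicle wells; lower values mean less growth of the strain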
Details: growth OD

## OCCN1CCN(CCCN2c3ccccc3Sc3ccc(C(F)(F)F)cc32)CC1
S. cerevisiae deletion strains, locus YJR075W, strain HOC1, stronger effect = lower value
  normalized growth: 0.939 and 0.985
S. cerevisiae deletion strains, locus YKL009W, strain mrt4, stronger effect = lower value
  normalized growth: 0.926
S. cerevisiae deletion strains, locus YKL068W, stronger effect = lower value
  normalized growth: 0.987
S. cerevisiae deletion strains, locus YKL085W, strain MDH1 (second series), stronger effect = lower value
  normalized growth: 0.981
S. cerevisiae deletion strains, locus YKL085W, strain MDH1, stronger effect = lower value
  normalized growth: 0.981
S. cerevisiae deletion strains, locus YKL160W, strain elf1, stronger effect = lower value
  normalized growth: 0.907
S. cerevisiae deletion strains, locus YKL190W, strain CNB1, stronger effect = lower value
  normalized growth: 0.975
S. cerevisiae deletion strains, locus YKR001C, strain vps1, stronger effect = lower value
  normalized growth: 0.864 (active)
S. cerevisiae deletion strains, locus YKR026C, strain gcn3, stronger effect = lower value
  normalized growth: 0.998
S. cerevisiae deletion strains, locus YKR091W, strain srl3, stronger effect = lower value
  normalized growth: 0.976
S. cerevisiae deletion strains, locus YLL001W, strain dnm1, stronger effect = lower value
  normalized growth: 0.983
S. cerevisiae deletion strains, locus YLL026W, stronger effect = lower value
  normalized growth: 0.968
S. cerevisiae deletion strains, locus YLL041C, strain sdh2, stronger effect = lower value
  normalized growth: 0.968
S. cerevisiae deletion strains, locus YLR027C, strain aat2, stronger effect = lower value
  normalized growth: 0.951
S. cerevisiae deletion strains, locus YLR039C, strain RIC1, stronger effect = lower value
  normalized growth: 1.48 [resistant] (active)
S. cerevisiae deletion strains, locus YLR058C, strain SHM2, stronger effect = lower value
  normalized growth: 0.976
S. cerevisiae deletion strains, locus YLR102C, strain apc9, stronger effect = lower value
  normalized growth: 0.995
S. cerevisiae deletion strains, locus YLR221C, strain rsa3, stronger effect = lower value
  normalized growth: 0.975
S. cerevisiae deletion strains, locus YLR258W, strain gsy2, stronger effect = lower value
  normalized growth: 0.949
S. cerevisiae deletion strains, locus YLR262C, strain YPT6 (second series), stronger effect = lower value
  normalized growth: 1.04
S. cerevisiae deletion strains, locus YLR262C, strain YPT6, stronger effect = lower value
  normalized growth: 1.41 [resistant] (active)
S. cerevisiae deletion strains, locus YLR268W, strain sec22, stronger effect = lower value
  normalized growth: 0.901
S. cerevisiae deletion strains, locus YLR320W, strain mms22, stronger effect = lower value
  normalized growth: 0.999
S. cerevisiae deletion strains, locus YLR330W, strain CHS5, stronger effect = lower value
  normalized growth: 1.03
S. cerevisiae deletion strains, locus YLR342W, strain FKS1 (second series), stronger effect = lower value
  normalized growth: 0.723 (active)
S. cerevisiae deletion strains, locus YLR342W, strain FKS1, stronger effect = lower value
  normalized growth: 0.807 (active)
S. cerevisiae deletion strains, locus YLR357W, strain rsc2, stronger effect = lower value
  normalized growth: 0.984
S. cerevisiae deletion strains, locus YLR370C, strain arc18, stronger effect = lower value
  normalized growth: 0.952
S. cerevisiae deletion strains, locus YLR371W, strain rom2, stronger effect = lower value
  normalized growth: 0.983
S. cerevisiae deletion strains, locus YLR384C, strain iki3, stronger effect = lower value
  normalized growth: 0.981
S. cerevisiae deletion strains, locus YLR418C, strain cdc73, stronger effect = lower value
  normalized growth: 0.76 (active)
S. cerevisiae deletion strains, locus YML016C, strain PPZ1, stronger effect = lower value
  normalized growth: 0.994
S. cerevisiae deletion strains, locus YML032C, strain rad52, stronger effect = lower value
  normalized growth: 0.926
S. cerevisiae deletion strains, locus YML120C, strain ndi1, stronger effect = lower value
  normalized growth: 0.995
S. cerevisiae deletion strains, locus YML124C, strain tub3, stronger effect = lower value
  normalized growth: 1
S. cerevisiae deletion strains, locus YMR058W, strain fet3, stronger effect = lower value
  normalized growth: 0.884 (active)
S. cerevisiae deletion strains, locus YMR078C, strain ctf18, stronger effect = lower value
  normalized growth: 0.986
S. cerevisiae deletion strains, locus YMR125W, strain sto1, stronger effect = lower value
  normalized growth: 0.957
S. cerevisiae deletion strains, locus YMR129W, stronger effect = lower value
  normalized growth: 0.978
S. cerevisiae deletion strains, locus YMR205C, strain PFK2, stronger effect = lower value
  normalized growth: 0.992
S. cerevisiae deletion strains, locus YMR223W, strain ubp8, stronger effect = lower value
  normalized growth: 0.963
S. cerevisiae deletion strains, locus YMR231W, strain pep5, stronger effect = lower value
  normalized growth: 0.0843 (active)
S. cerevisiae deletion strains, locus YMR263W, strain SAP30, stronger effect = lower value
  normalized growth: 0.933 and 0.994
S. cerevisiae deletion strains, locus YMR307W, strain GAS1, stronger effect = lower value
  normalized growth: 0.852 and 1.02
S. cerevisiae deletion strains, locus YNL067W, strain RPL9B, stronger effect = lower value
  normalized growth: 0.921
S. cerevisiae deletion strains, locus YNL071W, strain lat1, stronger effect = lower value
  normalized growth: 0.988
S. cerevisiae deletion strains, locus YNL128W, strain TEP1, stronger effect = lower value
  normalized growth: 0.944
S. cerevisiae deletion strains, locus YNL153C, strain GIM3, stronger effect = lower value
  normalized growth: 0.919 and 0.859
S. cerevisiae deletion strains, locus YNL175C, strain NOP13, stronger effect = lower value
  normalized growth: 1.01
S. cerevisiae deletion strains, locus YNL197C, strain WHI3, stronger effect = lower value
  normalized growth: 1.01
S. cerevisiae deletion strains, locus YNL209W, strain ssb2, stronger effect = lower value
  normalized growth: 0.952
S. cerevisiae deletion strains, locus YNL224C, strain SQS1, stronger effect = lower value
  normalized growth: 1.02
S. cerevisiae deletion strains, locus YNL233W, strain BNI4, stronger effect = lower value
  normalized growth: 0.909
S. cerevisiae deletion strains, locus YNL248C, strain rpa49, stronger effect = lower value
  normalized growth: 0.901
S. cerevisiae deletion strains, locus YNL250W, strain rad50, stronger effect = lower value
  normalized growth: 0.989
S. cerevisiae deletion strains, locus YNL271C, strain bni1, stronger effect = lower value
  normalized growth: 0.986
S. cerevisiae deletion strains, locus YNL298W, strain CLA4, stronger effect = lower value
  normalized growth: 0.963
S. cerevisiae deletion strains, locus YNL307C, strain MCK1, stronger effect = lower value
  normalized growth: 0.98
S. cerevisiae deletion strains, locus YNL322C, strain KRE1 (second series), stronger effect = lower value
  normalized growth: 0.968
S. cerevisiae deletion strains, locus YNL322C, strain KRE1, stronger effect = lower value
  normalized growth: 0.995
S. cerevisiae deletion strains, locus YNR049C, strain mso1, stronger effect = lower value
  normalized growth: 0.984
S. cerevisiae deletion strains, locus YNR052C, strain pop2, stronger effect = lower value
  normalized growth: 0.938
S. cerevisiae deletion strains, locus YOL006C, strain TOP1, stronger effect = lower value
  normalized growth: 0.629
S. cerevisiae deletion strains, locus YOL012C, strain htz1
  normalized growth: 1.6
S. cerevisiae deletion strains, locus YOL147C, strain pex11, stronger effect = lower value
  normalized growth: 0.986
S. cerevisiae deletion strains, locus YOR001W, strain rrp6, stronger effect = lower value
  normalized growth: 0.943
S. cerevisiae deletion strains, locus YOR061W, strain CKA2, stronger effect = lower value
  normalized growth: 0.987
S. cerevisiae deletion strains, locus YOR069W, strain VPS5, stronger effect = lower value
  normalized growth: 0.986
S. cerevisiae deletion strains, locus YOR070C, strain gyp1, stronger effect = lower value
  normalized growth: 0.938
S. cerevisiae deletion strains, locus YOR080W, strain dia2, stronger effect = lower value
  normalized growth: 0.989
S. cerevisiae deletion strains, locus YOR083W, strain WHI5 (second series), stronger effect = lower value
  normalized growth: 0.886
S. cerevisiae deletion strains, locus YOR083W, strain WHI5, stronger effect = lower value
  normalized growth: 0.855 (active)
S. cerevisiae deletion strains, locus YOR106W, strain vam3, stronger effect = lower value
  normalized growth: 0.644 (active)
S. cerevisiae deletion strains, locus YOR136W, strain idh2, stronger effect = lower value
  normalized growth: 0.978
S. cerevisiae deletion strains, locus YOR144C, strain elg1, stronger effect = lower value
  normalized growth: 0.999
S. cerevisiae deletion strains, locus YOR184W, strain ser1, stronger effect = lower value
  normalized growth: 0.99
S. cerevisiae deletion strains, locus YOR265W, strain rbl2, stronger effect = lower value
  normalized growth: 0.986
S. cerevisiae deletion strains, locus YOR270C, strain vph1, stronger effect = lower value
  normalized growth: 0.788
S. cerevisiae deletion strains, locus YOR290C, strain snf2, stronger effect = lower value
  normalized growth: 0.911
S. cerevisiae deletion strains, locus YOR316C, strain cot1, stronger effect = lower value
  normalized growth: 0.991
S. cerevisiae deletion strains, locus YPL051W, strain arl3, stronger effect = lower value
  normalized growth: 0.874 (active)
S. cerevisiae deletion strains, locus YPL055C, strain LGE1, stronger effect = lower value
  normalized growth: 0.902 and 0.943
S. cerevisiae deletion strains, locus YPL078C, strain atp4, stronger effect = lower value
  normalized growth: 0.941
S. cerevisiae deletion strains, locus YPL106C, strain sse1, stronger effect = lower value
  normalized growth: 0.988
S. cerevisiae deletion strains, locus YPL240C, strain hsp82, stronger effect = lower value
  normalized growth: 0.984
S. cerevisiae deletion strains, locus YPL241C, strain CIN2, stronger effect = lower value
  normalized growth: 0.997
S. cerevisiae deletion strains, locus YPR119W, strain clb2, stronger effect = lower value
  normalized growth: 0.988
S. cerevisiae deletion strains, locus YPR141C, strain kar3, stronger effect = lower value
  normalized growth: 0.985
S. cerevisiae deletion strains, locus YPR163C, strain tif3, stronger effect = lower value
  normalized growth: 0.89 (active)
S. cerevisiae deletion strains, locus YPR167C, strain met16, stronger effect = lower value
  normalized growth: 0.984
S. cerevisiae deletion strains, strain wtn01, stronger effect = lower value
  normalized growth: 0.887 (active)
S. cerevisiae strains, strain wild type, stronger effect = lower value
  normalized growth: 0.949
